# Results as given in PubChem BioAssay.
# Tested on: not listed separately
# Assay: small-molecule microarray binders of probe aLefty2, primary screen, biochemical, biotinylated probe, 635/667 nm fluorescence (AID 1094);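 also: score merges spot fluorescence near 667 nm with spot signal-to-noise ratio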
# Conditions: higher = more signal
row,SMILES,composite z-score
1,COc1cc2c(cc1OC)CN(C(=O)[C@H]1[C@@H]3C(=O)O[C@@H](c4ccccc4)[C@@H](c4ccccc4)N3[C@@H](c3ccc(O)cc3)[C@]13C(=O)Nc1ccc(C#CC4=CCCCC4)cc13)CC2,0.0857
2,CN1C(=O)C2C=CC(C(O)c3cc(C(F)(F)F)cc(C(F)(F)F)c3)N(N3CCCCC3)C2C1=O (stereo not given),0.254
3,COCC(=C=CC[C@H](O)c1ccccc1OCCO)C[C@H](O)c1cc(Cl)cc(Cl)c1O,-0.0653
4,CCCN1C(=O)[C@]2(CCS(=O)(=O)c3ccccc3)N=C(c3ccc(OCCCO)cc3)O[C@@H]2c2ccccc21,0.106
5,COc1cc2c(cc1OC)CN(C(=O)[C@H]1[C@@H]3C(=O)O[C@@H](c4ccccc4)[C@@H](c4ccccc4)N3[C@@H](c3ccc(O)cc3)[C@]13C(=O)Nc1ccc(C#CCNC(N)=O)cc13)CC2,0.0386
6,CN(C)CCCNC(=O)[C@@]1(C)c2ccccc2C(=O)N(Cc2cc(F)cc(C(F)(F)F)c2)[C@H]1c1ccc(CO)cc1,-0.203
7,O=C1C2C=CC(C(O)C3CCCCC3)N(Nc3ccc([N+](=O)[O-])cc3)C2C(=O)N1c1ccccc1 (stereo not given),-0.314
8,O=C1OCCC/C=C\[C@H]2OC34C=CCN(c5ccc6ccccc6c5)C(=O)[C@H]3N(CCCCCCO)C(=O)[C@@H]4C12 (stereo not given in full),-0.25
9,COCCOC(=O)N1C(=O)[C@@]2(c3cc(C#CCNC(N)=O)ccc31)[C@H](C(=O)NC[C@H](O)c1ccccc1)[C@H]1C(=O)O[C@H](c3ccccc3)[C@H](c3ccccc3)N1[C@@H]2c1ccccc1OCCO,-0.0644
10,CC(C)(C)OC(=O)CC[C@@]12N=C(c3ccc(OCCCO)cc3)O[C@@H]1c1ccccc1N(CCS(=O)(=O)c1ccccc1)C2=O,0.193
11,COC(=O)[C@@]1(Cc2ccc(F)cc2)[C@H]2c3cc(C(=O)N4CCCC4)n(Cc4cc(C)n(C)n4)c3C[C@H]2CN1C(=O)c1ccccc1,0.555
12,COC(=O)c1c(CC[C@@H](CO)NC(=O)N2CCC[C@H]2Cn2cc(-c3ccccn3)nn2)oc(C(C)=O)c1C(=O)OC,-0.155
13,CCOC(=O)[C@H]1CC=C2CC1C(=O)N1CCC[C@@H]1[C@@H]2O[Si](C)(C)C(C)(C)C (stereo not given in full),-0.376
14,C=CCC(OC(C)=O)[C@@H]1[C@@H](N(Cc2ccc(-c3ccccc3)cc2)C(=O)Cc2ccc(F)cc2)c2cc(OCCCO)ccc2N1C(=O)c1ccc(-c2ccccc2)cc1 (stereo not given in full),0.0631
15,CCOC(=O)C[C@H]1[C@H](OC(=O)Cc2ccc3c(c2)OCO3)[C@@H](NC(=O)c2ccc(-c3ccccc3)cc2)c2cc(OCCCO)ccc2N1C(=O)c1ccc2ccccc2n1,-0.168
16,COCCCNC(=O)[C@@]1(Cc2ccccc2)N=C(c2ccc(OCCCO)cc2)O[C@H]1c1ccccc1,0.355
17,NC(=O)[C@@H]1[C@H]2C(=O)O[C@H](c3ccccc3)[C@H](c3ccccc3)N2[C@H](c2ccc(O)cc2)[C@@]12C(=O)Nc1ccc(C#CC3(O)CCCCCC3)cc12,-0.072
18,COc1cc2c(cc1O)C(C1CC1)N(Cc1cc3c(cc1Br)OCO3)CC2 (stereo not given),-0.209
19,CCCCCC1=C2CNC(CCC)(C(=O)OC)C=C2C(C)C1=O (stereo not given),0.0943
20,COc1ccc(C(O)C2C=CC3C(=O)NC(=O)C3N2Nc2ccccn2)c2ccccc12 (stereo not given),-0.132
21,COC(=O)C(CC#Cc1ccc2c(c1)[C@]1(C(=O)N2)[C@H](C(=O)O)[C@H]2C(=O)O[C@H](c3ccccc3)[C@H](c3ccccc3)N2[C@@H]1c1ccc(O)cc1)C(=O)OC,-0.188
22,CC1(C)[C@@H]2CC(C(O)C3C=CC4C(=O)N(c5ccccc5)C(=O)C4N3Nc3ccccc3)=C[C@H]1C2 (stereo not given in full),-0.0008
23,COc1ccc([Si](C)(C)[C@H]2[C@H](CCn3cc([C@H](O)c4ccccc4)nn3)O[C@@]3(C(=O)N(Cc4cccc(N5CCOC5=O)c4)c4ccccc43)[C@@H]2C)cc1,0.0342
24,COc1cc2c(cc1O)C=[N+](Cc1cccc(OC(F)(F)F)c1)CC2,-0.103
25,COC(=O)[C@@]1(Cc2ccc(OC)cc2)[C@H]2c3cc(C(=O)N(C)C)n(CCN4CNCC4=O)c3C[C@H]2CN1C(=O)c1ccccc1,-0.0877

# Tested on: Noggin (protein binding on small-molecule microarray)
# Assay: Noggin binders on small-molecule microarray, primary screen, biochemical, 635/667 nm fluorescence (AID 1095);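 also: score merges 667 nm feature fluorescence with signal to noise over triplicate slides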
# Conditions: 635 nm fluorescence, higher = more signal
row,SMILES,composite z-score
1,CCOC(=O)C1=CCC(c2ccc(C)cc2)N(S(=O)(=O)c2ccc(C)cc2)C1 (stereo not given),-0.0866
2,CN(C)CCCNC(=O)[C@@]1(c2ccc([N+](=O)[O-])cc2)CC(=O)N(C2CCCCC2)[C@@H]1c1ccc(CO)cc1,0.0069
3,CC(=O)N1Cc2ccccc2C[C@@]2(COC(c3ccc(OCCCO)cc3)=N2)C1=O,0.515
4,COCCOC(=O)N1C(=O)[C@@]2(c3cc(C#CC4=CCCCC4)ccc31)[C@H](C(=O)Nc1nc3ccccc3s1)[C@H]1C(=O)O[C@H](c3ccccc3)[C@H](c3ccccc3)N1[C@@H]2c1ccc(OCCO)cc1,1.23
5,C=CC[C@]1(C(=O)N2CCCCC2)N=C(c2ccc(OCCCO)cc2)O[C@H]1c1ccccc1,1.06
6,O=C1NCC(=O)N2[C@@H]1C[C@@H](C(=O)O)[C@H]2c1cccc(OCCO)c1,2.31
7,O=C1O[C@H](c2ccccc2)[C@H](c2ccccc2)N2[C@H]1[C@@H](C(=O)O)[C@]1(C(=O)Nc3ccc(C#CCCO)cc31)[C@H]2c1ccc(O)cc1,-0.228
8,C=CCOC(=O)[C@H]1[C@@H]2C(=O)O[C@@H](c3ccccc3)[C@@H](c3ccccc3)N2[C@@H](c2ccc(OCCOC(=O)[C@@H]3C[C@@H]4C(=O)N[C@@H](CCCCN(C)C)C(=O)N4[C@@H]3c3ccc(O)cc3)cc2)[C@]12C(=O)Nc1ccc(I)cc12,1.51
9,CC(C)(C)OC(=O)CC[C@]12N=C(c3ccc(OCCCO)cc3)O[C@H]1c1ccccc1N(CCS(=O)(=O)c1ccccc1)C2=O,0.905
10,CN(C)C(=O)[C@@]1(Cc2ccccc2CN=[N+]=[N-])N=C(c2ccc(OCCCO)cc2)O[C@H]1c1ccccc1,0.788
11,COc1cc2c(cc1OC)CN(C(=O)[C@H]1[C@@H]3C(=O)O[C@@H](c4ccccc4)[C@@H](c4ccccc4)N3[C@@H](c3ccc(O)cc3)[C@]13C(=O)Nc1ccc(C#CC4=CCCCC4)cc13)CC2,1.12
12,CN1C(=O)C2C=CC(C(O)c3cc(C(F)(F)F)cc(C(F)(F)F)c3)N(N3CCCCC3)C2C1=O (stereo not given),-0.297
13,COCC(=C=CC[C@H](O)c1ccccc1OCCO)C[C@H](O)c1cc(Cl)cc(Cl)c1O,0.653
14,CCCN1C(=O)[C@]2(CCS(=O)(=O)c3ccccc3)N=C(c3ccc(OCCCO)cc3)O[C@@H]2c2ccccc21,0.866
15,COc1cc2c(cc1OC)CN(C(=O)[C@H]1[C@@H]3C(=O)O[C@@H](c4ccccc4)[C@@H](c4ccccc4)N3[C@@H](c3ccc(O)cc3)[C@]13C(=O)Nc1ccc(C#CCNC(N)=O)cc13)CC2,0.622
16,CN(C)CCCNC(=O)[C@@]1(C)c2ccccc2C(=O)N(Cc2cc(F)cc(C(F)(F)F)c2)[C@H]1c1ccc(CO)cc1,-0.986
17,O=C1C2C=CC(C(O)C3CCCCC3)N(Nc3ccc([N+](=O)[O-])cc3)C2C(=O)N1c1ccccc1 (stereo not given),-0.995
18,O=C1OCCC/C=C\[C@H]2OC34C=CCN(c5ccc6ccccc6c5)C(=O)[C@H]3N(CCCCCCO)C(=O)[C@@H]4C12 (stereo not given in full),-0.695

row,SMILES,composite z-score
1,COCCOC(=O)N1C(=O)[C@@]2(c3cc(C#CCNC(N)=O)ccc31)[C@H](C(=O)NC[C@H](O)c1ccccc1)[C@H]1C(=O)O[C@H](c3ccccc3)[C@H](c3ccccc3)N1[C@@H]2c1ccccc1OCCO,1.72
2,CC(C)(C)OC(=O)CC[C@@]12N=C(c3ccc(OCCCO)cc3)O[C@@H]1c1ccccc1N(CCS(=O)(=O)c1ccccc1)C2=O,0.427
3,COC(=O)[C@@]1(Cc2ccc(F)cc2)[C@H]2c3cc(C(=O)N4CCCC4)n(Cc4cc(C)n(C)n4)c3C[C@H]2CN1C(=O)c1ccccc1,-0.678
4,COC(=O)c1c(CC[C@@H](CO)NC(=O)N2CCC[C@H]2Cn2cc(-c3ccccn3)nn2)oc(C(C)=O)c1C(=O)OC,0.81
5,CCOC(=O)[C@H]1CC=C2CC1C(=O)N1CCC[C@@H]1[C@@H]2O[Si](C)(C)C(C)(C)C (stereo not given in full),0.451
6,C=CCC(OC(C)=O)[C@@H]1[C@@H](N(Cc2ccc(-c3ccccc3)cc2)C(=O)Cc2ccc(F)cc2)c2cc(OCCCO)ccc2N1C(=O)c1ccc(-c2ccccc2)cc1 (stereo not given in full),-0.237
7,CCOC(=O)C[C@H]1[C@H](OC(=O)Cc2ccc3c(c2)OCO3)[C@@H](NC(=O)c2ccc(-c3ccccc3)cc2)c2cc(OCCCO)ccc2N1C(=O)c1ccc2ccccc2n1,0.0955
8,COCCCNC(=O)[C@@]1(Cc2ccccc2)N=C(c2ccc(OCCCO)cc2)O[C@H]1c1ccccc1,-0.416
9,NC(=O)[C@@H]1[C@H]2C(=O)O[C@H](c3ccccc3)[C@H](c3ccccc3)N2[C@H](c2ccc(O)cc2)[C@@]12C(=O)Nc1ccc(C#CC3(O)CCCCCC3)cc12,-0.6
10,COc1cc2c(cc1O)C(C1CC1)N(Cc1cc3c(cc1Br)OCO3)CC2 (stereo not given),-0.774
11,CCCCCC1=C2CNC(CCC)(C(=O)OC)C=C2C(C)C1=O (stereo not given),-0.236
12,COc1ccc(C(O)C2C=CC3C(=O)NC(=O)C3N2Nc2ccccn2)c2ccccc12 (stereo not given),-0.127
13,COC(=O)C(CC#Cc1ccc2c(c1)[C@]1(C(=O)N2)[C@H](C(=O)O)[C@H]2C(=O)O[C@H](c3ccccc3)[C@H](c3ccccc3)N2[C@@H]1c1ccc(O)cc1)C(=O)OC,-0.868
14,CC1(C)[C@@H]2CC(C(O)C3C=CC4C(=O)N(c5ccccc5)C(=O)C4N3Nc3ccccc3)=C[C@H]1C2 (stereo not given in full),-0.161
15,COc1ccc([Si](C)(C)[C@H]2[C@H](CCn3cc([C@H](O)c4ccccc4)nn3)O[C@@]3(C(=O)N(Cc4cccc(N5CCOC5=O)c4)c4ccccc43)[C@@H]2C)cc1,0.827
16,COc1cc2c(cc1O)C=[N+](Cc1cccc(OC(F)(F)F)c1)CC2,-0.0304
17,COC(=O)[C@@]1(Cc2ccc(OC)cc2)[C@H]2c3cc(C(=O)N(C)C)n(CCN4CNCC4=O)c3C[C@H]2CN1C(=O)c1ccccc1,0.788
